Screening results from PubChem BioAssay.
NS1 function inh: blocks influenza NS1 protein function; Potency, µM (titrated, usually from 46.1 µM), without a hit: at the highest dose activity, positive = more growth; hit rate 0.4% among 270,000; calls by dose curve; note: actives are rising curves; nearly all actives have a fitted effect of over 50% in size
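Recovery from NS1-induced slow growth read by OD600 in budding yeast switched to galactose assay medium (pH 6.0, -URA) at 1:100 dilution. Compound 23 nl per well; the matching strain lacking NS1 serves as control.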
LmPK inh: inhibitors of Leishmania mexicana pyruvate kinase. purified LmPK, Kinase-Glo ATP luminescence, 1 h. hit rate 0.37% among 290,000. Potency, µM (titrated, usually from 57.5 µM), without a hit: at the highest dose activity change, negative = inhibition, hits mostly inhibitors. Q27686; note: % is set by controls: 0 for no effect and ±100 for the full control effect
Target sequence (Q27686 whole entry, looked up): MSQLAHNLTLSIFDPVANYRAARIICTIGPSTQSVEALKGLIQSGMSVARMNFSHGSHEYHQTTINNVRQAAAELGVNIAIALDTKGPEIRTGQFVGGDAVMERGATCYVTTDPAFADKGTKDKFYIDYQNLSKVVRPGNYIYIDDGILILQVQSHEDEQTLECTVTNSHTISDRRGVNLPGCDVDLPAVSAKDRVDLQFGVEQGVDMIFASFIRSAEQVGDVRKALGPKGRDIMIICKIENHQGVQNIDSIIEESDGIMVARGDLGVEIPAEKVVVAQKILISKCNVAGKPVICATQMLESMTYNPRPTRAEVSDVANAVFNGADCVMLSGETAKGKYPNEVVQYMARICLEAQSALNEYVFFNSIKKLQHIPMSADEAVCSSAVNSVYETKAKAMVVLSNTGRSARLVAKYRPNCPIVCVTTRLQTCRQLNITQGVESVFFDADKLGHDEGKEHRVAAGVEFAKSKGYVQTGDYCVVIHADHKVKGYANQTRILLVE
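In 50 mM imidazole pH 7.2 with 7 mM MgCl2, LmPK (0.1 nM) turned over PEP (0.5 mM) and ADP (0.1 mM) for 1 h at room temperature. Luciferase read-out of ATP.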
AMA1-RON2 inh: inhibitors of Plasmodium falciparum AMA1-RON2 interaction; AlphaScreen AMA1-biotinylated RON2 peptide binding; Potency, µM (doses to about 58.2 µM), for the others: at the highest dose activity change, negative = inhibition, usual class: inhibitors; hit rate 0.2% among 360,000; AID 720542;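 note: 0% = vehicle wells and -100% = peptide control; nearly all actives have a fitted effect of over 45% in size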
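AMA1 (3D7) with his tag at 25 nM final met compounds first, then biotinylated RON2 peptide at 25 nM; detection used donor plus acceptor beads, 10 µg/mL apiece, read by AlphaScreen after 30 min at room temperature.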
Giardia FBPA inh: Giardia lamblia aldolase inhibition | A8B2U2 | purified Giardia FBPA | Potency, µM (titrated, usually from 59.6 µM), without a hit: at the highest dose activity, negative = inhibition, hits mostly inhibitors | hit rate 0.71% among 290,000; note: % is set by controls: 0 for no effect and ±100 for the full control effect; nearly all actives have a fitted effect of over 55% in size
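40 nM FBPA preincubated 10 min at RT with compound (up to 57.5 uM final), then substrate plus GAPDH/TPI/NAD/arsenate coupling and diaphorase/resazurin added. Fluorescence read after 20 min at RT, 525/598 nm.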
Tb PYK inh: inhibitors of Trypanosoma brucei pyruvate kinase | Q57TT1 | TbPYK enzyme, Kinase-Glo Plus ATP luminescence, 45 min | Potency, µM (doses to about 76.8 µM), for the others: at the top dose activity, negative = inhibition, most hits filed as inhibitors | hit rate 0.12% among 410,000; note: % is set by controls: 0 for no effect and ±100 for the full control effect; nearly all actives have a fitted effect of over 50% in size
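TbPYK + substrate in 50 mM TEA pH 7.2, 100 mM KCl, 10 mM MgCl2, 0.05% BSA, 0.01% Tween-20; cpd pinned; ADP 130 uM final; 45 min RT; Kinase-Glo Plus 10 min; luminescence endpoint.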
Active calls of the source: *; [ ] = another dose, or the depositor's remark. In the library only some 1.2% were active in any assay of this set; here they are far more common. Unless noted, calls come from the whole dose curve; as a rule, active = well fitted curve in the direction sought with a large enough effect; inconclusive = small, poorly fitted or top-dose-only effect, or another doubt; inactive = no such curve, though single readings can be large; an effect the other way counts as inactive or inconclusive. Potency is the fitted concentration of half-maximal effect.

`CN1c2ccc([N+](=O)[O-])cc2N(C)C1(C)c1ccccc1` (stereo unspecified) gave NS1 function inh 12%, LmPK inh -6%, AMA1-RON2 inh 13µM*, Giardia FBPA inh -11% and Tb PYK inh -21%.
`NC(=S)N/N=C/c1cn(CCC(=O)O)nc1-c1cccc(Br)c1` gave NS1 function inh 2%, LmPK inh 2%, AMA1-RON2 inh 152%, Giardia FBPA inh inconclusive and Tb PYK inh 3%.
Screening CC(=O)Nc1ccn(C2COC(COC(=O)c3ccccc3)O2)c(=O)n1 (stereo unspecified) returned Tb PYK inh 3%.
CC1CN(CCOc2ccccc2C(C)C)CC(C)O1 (stereo unspecified) was read as NS1 function inh -12%, LmPK inh -3%, AMA1-RON2 inh 20µM*, Giardia FBPA inh inconclusive and Tb PYK inh 7%.
`COC(=O)C1=C(C(=O)OC)[C@@H]2N(C)c3ccccc3[C@@]23C[C@@H](C(=O)OC)N(S(=O)(=O)c2ccc([N+](=O)[O-])cc2)C3=N1` gave LmPK inh 4%[11.5 µM] and Giardia FBPA inh 0%[12.9 µM].
Oc1ccc([C@H]2CNCc3c2ccc(O)c3O)cc1O was read as Tb PYK inh 3.2µM*.
`NC(N)=Nc1nc(CSCC/C(N)=N\S(N)(=O)=O)cs1` gave Giardia FBPA inh -1%.
CCOc1ccc(C(=O)Nc2ccc(S(=O)(=O)N3CCCCC3c3cccnc3)cc2)cc1 (stereo unspecified) was read as Tb PYK inh 3%.
Cc1ccsc1C(=O)Nc1ccc(C(=O)O)cc1 was read as NS1 function inh -2%, LmPK inh 14µM*, AMA1-RON2 inh -4%, Giardia FBPA inh 7% and Tb PYK inh -32%.
`O=c1c(-c2cc(O)c(O)c(O)c2)coc2cc(O)c(O)c(O)c12` gave Giardia FBPA inh 5µM*.
For COc1ccc(C(CCN2CCCC(C)C2)c2c(OC)cc(OC)c3c(-c4ccccc4)cc(=O)oc23)cc1 (stereo unspecified) the results were NS1 function inh -3%, LmPK inh 7%, AMA1-RON2 inh -21%, Giardia FBPA inh -2% and Tb PYK inh 1%.
`Cc1nc(NCc2ccccc2)c2nc(-c3ccccc3)n(CCN3CCCC3)c2n1` gave Giardia FBPA inh 9%.
`COc1cc(C(=O)Nc2ccccn2)cc(OC)c1OC` gave NS1 function inh 2%, LmPK inh -7%, AMA1-RON2 inh 8%, Giardia FBPA inh -2% and Tb PYK inh -2%.
`COc1cc(OC)c(N(C)C(=O)c2sc3nc4n(c(=O)c3c2C)CCCC4)cc1Cl` gave Tb PYK inh 6%.
O=[N+]([O-])c1cccnc1N1CCN(Cc2ccc3c(c2)OCO3)CC1 was read as NS1 function inh 14%, LmPK inh -14%, AMA1-RON2 inh inconclusive, Giardia FBPA inh inconclusive and Tb PYK inh -1%.
For O=C1C=C(O)c2cccc3cccc1c23 the results were NS1 function inh 28%, LmPK inh 0%, AMA1-RON2 inh -2%, Giardia FBPA inh -7% and Tb PYK inh -2%.
Screening CC(C)=CC1C(CO)C1(C)C (stereo unspecified) returned Giardia FBPA inh 0%.
O=C(NOC[C@H](O)CO)c1ccc(F)c(F)c1Nc1ccc(I)cc1F was read as Tb PYK inh -6%.
O=C1OCC2OC(O)C(O)C(O)C2OC(=O)c2cc(O)c(O)c(O)c2-c2c(O)c(O)c3oc(=O)c4c(c(O)c(O)c5oc(=O)c2c3c54)-c2c1cc(O)c(O)c2O (stereo unspecified) was read as NS1 function inh 2%, LmPK inh -16% and Giardia FBPA inh 4µM*.
Screening O=C(Nc1nc2ccccc2[nH]1)c1ccc(F)cc1 returned NS1 function inh -33%, LmPK inh 13µM*, AMA1-RON2 inh -11%, Giardia FBPA inh -8% and Tb PYK inh -29%.
For CCOc1ccc(NC(=O)Cc2csc(COc3cccc(C)c3)n2)cc1 the results were Tb PYK inh 4%.
Screening CCN1C(=O)/C(=C/C=C2\C=CN(CC)c3ccccc32)SC1=S returned NS1 function inh -1%, LmPK inh 18µM*, AMA1-RON2 inh inconclusive, Giardia FBPA inh inconclusive and Tb PYK inh inconclusive.
`COc1ccc(C2CC(=O)Oc3c(C(CCN4CCCC(C)C4)c4ccc(N(C)C)cc4)c(OC)cc(OC)c32)cc1` (stereo unspecified) gave NS1 function inh -34%, LmPK inh 3%, AMA1-RON2 inh 18µM*, Giardia FBPA inh 4% and Tb PYK inh -12%.
Screening CC[C@H](C)NC(=O)CCCCCn1c(=S)[nH]c2c([nH]c3ccc(OC)cc32)c1=O returned LmPK inh 3%, AMA1-RON2 inh 77%, Giardia FBPA inh 5% and Tb PYK inh -20%.
CC1(C)N=C(N)N=C(N)N1c1cccc(OCc2cccc([N+](=O)[O-])c2)c1 was read as NS1 function inh -8%.
Screening Cc1cc(C(=O)Nc2ccccn2)cs1 returned NS1 function inh -3%, LmPK inh 14µM*, AMA1-RON2 inh -5%, Giardia FBPA inh 0% and Tb PYK inh -16%.
Screening CCOC(=O)Cc1ccc2sc(-c3ccccc3)nc2c1 returned NS1 function inh -16%, LmPK inh 16µM*, AMA1-RON2 inh 50%, Giardia FBPA inh 6% and Tb PYK inh inconclusive.
COc1ccc2c(c1)C(=O)[C@@H](OC(=O)NCCc1ccc(OC)c(OC)c1)[C@H](c1ccc(OC)c(Br)c1)O2 was read as Giardia FBPA inh 1%.
For CC1=C(C)C(=O)C(N2CCOCC2)=CC1=O the results were NS1 function inh -27%, LmPK inh -21%, AMA1-RON2 inh 4%, Giardia FBPA inh 1.4µM* and Tb PYK inh -3%.
Screening CSc1cccc(NC(=S)N2CCC(N(C)C(C)C)CC2)c1 returned NS1 function inh -2%, LmPK inh 10%, AMA1-RON2 inh 18%, Giardia FBPA inh 1% and Tb PYK inh -2%.
O=C(/C=C/c1ccccc1Cl)Nc1ccccc1 was read as NS1 function inh -63%, LmPK inh 14µM*, AMA1-RON2 inh 7%, Giardia FBPA inh -10% and Tb PYK inh -9%.
Screening COc1ccccc1CN1CCN(Cc2ccc(Cl)cc2)CC1 returned LmPK inh 1%, AMA1-RON2 inh inconclusive, Giardia FBPA inh inconclusive and Tb PYK inh -15%.
`Nc1ccc(S(=O)(=O)c2cc(O)c3ccccc3c2O)cc1` gave AMA1-RON2 inh -14% and Tb PYK inh 11µM*.
For CNCCc1c[nH]c2ccc(O)cc12 the results were NS1 function inh 0%, AMA1-RON2 inh inconclusive, Giardia FBPA inh 2µM* and Tb PYK inh -12%.
COc1cc(O)c(C(CCN2CCN(c3ccccc3)CC2)c2ccc3c(c2)OCO3)c(OC)c1 (stereo unspecified) was read as NS1 function inh -1%, LmPK inh -2%, AMA1-RON2 inh 16µM*, Giardia FBPA inh inconclusive and Tb PYK inh 5%.
Screening COc1ccc(/C=C/c2cc(C(=O)O)c3ccccc3n2)cc1 returned NS1 function inh 3%, LmPK inh 11µM*, AMA1-RON2 inh 9%, Giardia FBPA inh -25% and Tb PYK inh -10%.
Screening COc1ccc2c(c1)[N+](=O)C(/C(C)=N/NC(N)=S)=C(C)[N+]2=O returned NS1 function inh 0%.
